In the library only some 2.1% were active in any assay of this set; here they are far more common.
ABCB6 inh 2 – human ABCB6 transporter inhibition. AID 602162. 0.19% of 360,000 active. Q9NP58. K562-ABCB6 porphyrin accumulation, flow cytometry, 1 h; stronger effect = lower value. fluorescence ratio to DMSO, % at 10 µM;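 active = fluorescence ratio to DMSO below 75%, the collection mean minus 3 SD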;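 also: signal is porphyrin accumulated inside mitochondria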
Target sequence (Q9NP58 whole entry, looked up): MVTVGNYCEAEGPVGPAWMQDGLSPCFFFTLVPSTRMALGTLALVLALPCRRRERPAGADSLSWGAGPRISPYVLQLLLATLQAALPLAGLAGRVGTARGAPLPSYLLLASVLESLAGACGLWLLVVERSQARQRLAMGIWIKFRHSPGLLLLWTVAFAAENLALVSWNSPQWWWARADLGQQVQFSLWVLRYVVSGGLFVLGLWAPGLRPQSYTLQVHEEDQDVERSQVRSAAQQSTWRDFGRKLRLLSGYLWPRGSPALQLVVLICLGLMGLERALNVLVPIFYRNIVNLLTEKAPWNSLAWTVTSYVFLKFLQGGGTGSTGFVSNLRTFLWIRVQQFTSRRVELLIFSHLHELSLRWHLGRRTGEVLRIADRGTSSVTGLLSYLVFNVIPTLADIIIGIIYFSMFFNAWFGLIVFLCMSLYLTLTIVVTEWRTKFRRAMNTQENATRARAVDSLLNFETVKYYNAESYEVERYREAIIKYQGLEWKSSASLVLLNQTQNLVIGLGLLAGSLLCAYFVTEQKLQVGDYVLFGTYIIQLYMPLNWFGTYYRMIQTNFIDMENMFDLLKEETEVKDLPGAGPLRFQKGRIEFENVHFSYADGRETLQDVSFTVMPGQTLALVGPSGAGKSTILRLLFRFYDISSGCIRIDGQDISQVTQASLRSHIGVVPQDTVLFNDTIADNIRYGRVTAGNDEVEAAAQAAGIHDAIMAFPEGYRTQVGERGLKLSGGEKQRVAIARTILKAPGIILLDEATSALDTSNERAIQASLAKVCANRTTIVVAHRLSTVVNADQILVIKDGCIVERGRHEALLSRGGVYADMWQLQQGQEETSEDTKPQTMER
bovine MsrA act – activators of bovine methionine sulfoxide reductase A | 0.3% of 360,000 active | activation, % at 10.6 µM | AID 602163 | purified bovine MsrA, absorbance read-out; in the data active = activation above about 7.5%
MsrA inhibitor – inhibits bovine methionine sulfoxide reductase A | purified bovine MsrA, absorbance read-out | inhibition, % at 15.5 µM | 0.75% of 360,000 active | AID 651718; in the data active = inhibition above about 4.5%
SMARCA2 activ – activators of SMARCA2 function; MG213 cells, MMTV-luciferase reporter, dexamethasone, overnight; activation, % at 9.1 µM; 1% of 370,000 active; AID 652017; in the data active = activation above about 7.8%
MsrA act confirm – confirmation of bovine methionine sulfoxide reductase A activators. shares compounds with bovine MsrA act. purified bovine MsrA, absorbance read-out. activation, % at 10.6 µM. 12% of 1,000 active. AID 602270; in the data active = activation above about 4%;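 also: enzyme coupled to thioredoxin and thioredoxin reductase with NADPH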
Numbers stand for hits.

Results for COc1ccc(/C=C(/C#N)C(=O)Nc2cccc(C)c2C)cc1C(=O)O ?
ABCB6 inh 2: inactive; bovine MsrA act: inactive; MsrA inhibitor: inactive; SMARCA2 activ: inactive

Results for CCCNC(=O)/C(C#N)=C1\N=C(NC(=O)c2ccco2)c2ccccc21 ?
ABCB6 inh 2: inactive; bovine MsrA act: inactive; MsrA inhibitor: inactive; SMARCA2 activ: inactive

Results for O=C(Nc1ccccc1Cl)c1cnccn1 ?
ABCB6 inh 2: inactive; bovine MsrA act: inactive; MsrA inhibitor: inactive; SMARCA2 activ: inactive

How did Cc1c(NC(=O)c2ccc(C(C)(C)C)cc2)cccc1[N+](=O)[O-] do in these assays?
ABCB6 inh 2: inactive; bovine MsrA act: 11; MsrA inhibitor: inactive; SMARCA2 activ: inactive; MsrA act confirm: inactive

What do the screens show for `CN1C(=O)N(c2nnc(C(C)(C)C)s2)C(=O)C1c1ccccc1` (centres undefined)?
ABCB6 inh 2: inactive; bovine MsrA act: inactive; MsrA inhibitor: inactive; SMARCA2 activ: inactive

How did CCCSc1nnc(NC(=O)Nc2ccc(F)cc2)s1 do in these assays?
ABCB6 inh 2: inactive; bovine MsrA act: inactive; MsrA inhibitor: inactive; SMARCA2 activ: inactive

What do the screens show for `CN(Cc1ccccc1)C(=O)c1cnc(Cc2c[nH]c3ccccc23)c(I)c1`?
ABCB6 inh 2: inactive; bovine MsrA act: inactive; MsrA inhibitor: inactive; SMARCA2 activ: inactive

How did CC1CCN(CCCNC(=O)c2cn(C)c3ccc(S(=O)(=O)N4CCCC4)cc3c2=O)CC1 do in these assays?
ABCB6 inh 2: inactive; bovine MsrA act: 7.9; MsrA inhibitor: inactive; SMARCA2 activ: inactive; MsrA act confirm: inactive

How did CCC(C)[C@H](NC(=O)N1CCC(C)CC1)C(=O)OC (some centres undefined) do in these assays?
ABCB6 inh 2: inactive; bovine MsrA act: 14; MsrA inhibitor: inactive; SMARCA2 activ: inactive; MsrA act confirm: inactive

How did COC(=O)c1ccc(NCc2c(O)ccc(O)c2Br)cc1Cl do in these assays?
ABCB6 inh 2: inactive; bovine MsrA act: inactive; MsrA inhibitor: inactive; SMARCA2 activ: inactive

How did Cc1ccc(CNC(=O)OC(C)(C)C)c(/C=C/S(=O)(=O)NC2CCCC2)c1 do in these assays?
SMARCA2 activ: inactive

Results for COC(=O)[C@H]1C[C@@]2(N3CCCCC3)c3ccccc3N[C@H]2N1S(=O)(=O)c1ccc(C)cc1 ?
SMARCA2 activ: inactive

What do the screens show for `CCN(CC)C(=O)CC[C@H]1CC[C@]2(CCCN(Cc3cccnc3)C2)O1`?
SMARCA2 activ: inactive

How did O=C(O)CCC(=O)c1ccc(C2CCCCCC2)cc1 do in these assays?
ABCB6 inh 2: inactive; bovine MsrA act: 13; MsrA inhibitor: inactive; SMARCA2 activ: inactive; MsrA act confirm: inactive

How did CCN(CC)C(=O)CSc1ncnc2sc(-c3ccccc3)cc12 do in these assays?
ABCB6 inh 2: inactive; bovine MsrA act: 7.7; MsrA inhibitor: inactive; SMARCA2 activ: inactive; MsrA act confirm: inactive

What do the screens show for `CCOc1ccc(-c2cccc(NC(=O)COc3ccccc3)c2)nn1`?
ABCB6 inh 2: inactive; bovine MsrA act: 8.8; MsrA act confirm: inactive

How did S=c1[nH]ccc2ccccc12 do in these assays?
ABCB6 inh 2: inactive; bovine MsrA act: 9.8; MsrA inhibitor: inactive; SMARCA2 activ: inactive; MsrA act confirm: inactive

Results for CCCCOC(=O)c1cc(-c2ccc(/C=N/n3cnnc3)o2)ccc1Cl ?
ABCB6 inh 2: inactive; bovine MsrA act: inactive; MsrA inhibitor: inactive; SMARCA2 activ: inactive

How did CCCCOC(=O)CCn1c(=S)oc2ccccc21 do in these assays?
ABCB6 inh 2: inactive; bovine MsrA act: 21; MsrA inhibitor: inactive; SMARCA2 activ: inactive; MsrA act confirm: inactive

How did COC1=CC(=O)c2nc(Cl)ccc2C1=O do in these assays?
ABCB6 inh 2: inactive; bovine MsrA act: 12; MsrA inhibitor: inactive; SMARCA2 activ: inactive; MsrA act confirm: 7.5

How did CC(=O)NC(Cc1ccccc1C)C(=O)NC1CCN(c2nnnn2-c2ccccc2)CC1 (centres undefined) do in these assays?
ABCB6 inh 2: inactive; bovine MsrA act: 12; MsrA inhibitor: inactive; SMARCA2 activ: inactive; MsrA act confirm: inactive

What do the screens show for `COC(=O)[C@]12C[C@H](CC(=O)N3CCSCC3)C(=O)N(Cc3ccco3)C1=C[C@H](C(C)(C)C)O[C@@H]2C`?
SMARCA2 activ: inactive

Results for CCOc1ccc2oc(C(=O)OCC(=O)N3C(C)CCCC3C)c(C)c2c1 (centres undefined) ?
ABCB6 inh 2: inactive; bovine MsrA act: 8.7; MsrA inhibitor: inactive; SMARCA2 activ: inactive; MsrA act confirm: inactive
